High-throughput results from PubChem.
Sampled rows, rich in hits. Any-hit rate of the full collection: about 1.9%.
PrP 5UTR inh: inhibition of PrP 5' UTR reporter expression | AID 488862 | cell-based PrP 5' UTR mRNA reporter, plate reader | 0.35% of 340,000 active | inhibition, % (test concentration not listed); in the data active = inhibition above about 52%
PriA SSB inh: K. pneumoniae PriA-SSBct interaction inhibition; inhibition, % at 33 µM; 0.6% of 430,000 active; AlphaScreen SSBct-PriA binding, biotinylated peptide; AID 1272365; in the data active = inhibition mostly above about 37%, no sharp cut-off; inactive = mostly below about 20%
PfHsp40 rescue: compounds rescuing yeast from Plasmodium falciparum HSP40 toxicity; growth rescue, % at 12.5 µM; 0.68% of 340,000 active; S. cerevisiae expressing PfHsp40, growth rescue, ATP luminescence; in the data active = growth rescue above about 28%, passing the limit was not always enough;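 note: yeast W303a lacking pdr1 and pdr3 grown in galactose medium; growth measured after three days at 30 °C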
RecA splice inh: inhibitors of M. tuberculosis RecA intein splicing. 0.75% of 290,000 active. P9WHJ3. cell-free RecA intein splicing, fluorescence. inhibition, % (test concentration not listed); in the data active = inhibition above about 30%
Target sequence (P9WHJ3 whole entry, looked up, canonical isoform): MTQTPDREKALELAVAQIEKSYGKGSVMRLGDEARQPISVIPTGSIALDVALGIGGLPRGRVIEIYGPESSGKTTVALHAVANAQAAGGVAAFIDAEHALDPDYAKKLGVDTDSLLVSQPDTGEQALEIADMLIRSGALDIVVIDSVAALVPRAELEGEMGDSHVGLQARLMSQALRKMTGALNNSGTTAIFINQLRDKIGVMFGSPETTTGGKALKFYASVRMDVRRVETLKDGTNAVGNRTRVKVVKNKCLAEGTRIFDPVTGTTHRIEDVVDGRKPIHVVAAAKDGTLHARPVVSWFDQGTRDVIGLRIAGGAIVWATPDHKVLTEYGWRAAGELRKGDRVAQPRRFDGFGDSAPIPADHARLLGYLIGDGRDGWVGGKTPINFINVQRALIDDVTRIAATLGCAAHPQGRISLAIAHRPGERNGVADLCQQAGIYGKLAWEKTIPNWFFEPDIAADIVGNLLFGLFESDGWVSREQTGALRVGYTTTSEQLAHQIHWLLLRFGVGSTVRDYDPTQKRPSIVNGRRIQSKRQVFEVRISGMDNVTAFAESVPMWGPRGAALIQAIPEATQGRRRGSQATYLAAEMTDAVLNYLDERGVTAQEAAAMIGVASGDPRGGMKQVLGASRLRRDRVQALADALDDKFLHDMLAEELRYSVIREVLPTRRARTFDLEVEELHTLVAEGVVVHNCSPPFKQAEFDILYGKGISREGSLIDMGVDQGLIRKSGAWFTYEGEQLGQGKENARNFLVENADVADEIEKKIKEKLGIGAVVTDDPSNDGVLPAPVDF
PrPC TRFRET: reduces human prion protein on the cell surface. P04156. cell surface PrPC, TR-FRET read-out. inhibition, % at 13.8 µM. 0.43% of 370,000 active. AID 720596; in the data active = inhibition above about 24%
BJeLR lethal: kills HRASV12-expressing BJeLR cells. BJeLR (HRASV12) viability, CellTiter-Glo ATP luminescence, 48 h. 0.17% of 300,000 active. inhibition, % (no concentration beside the values); in the data active = inhibition above about 50%
Numbers stand for hits.

`O=[N+]([O-])c1ccc(S(=O)(=O)Nc2ccncc2)cc1` gave PrP 5UTR inh inactive, PriA SSB inh inactive, PfHsp40 rescue inactive, PrPC TRFRET inactive and BJeLR lethal inactive.
`Cc1cc(=O)[nH]c(NN=Cc2ccccn2)n1` gave PriA SSB inh 83.3.
Screening Cc1cc(OC2CCN(C(=O)C3(c4ccccc4)CCOCC3)CC2)cc(=O)o1 returned PriA SSB inh 23.0.
COc1cc(NC(=O)N2CCC(S(=O)(=O)Cc3ccco3)CC2)cc(OC)c1OC was read as PriA SSB inh inactive.
`COc1ccccc1C(C)Nc1ccc(S(=O)(=O)N2CCN(C)CC2)cc1[N+](=O)[O-]` (stereo not drawn) gave PriA SSB inh 56.6, PfHsp40 rescue inactive and PrPC TRFRET inactive.
For CC(=NNC(=O)C1CCCN(S(=O)(=O)c2ccccc2)C1)c1ccccn1 (stereo not drawn) the results were PriA SSB inh 48.8.
Screening CC(=NNc1ccc(F)cc1)c1ccncc1 returned PriA SSB inh inactive.
Screening Cc1ccc(C(=O)Nc2nc(-c3ccccn3)cs2)cc1-n1cccc1 returned PriA SSB inh 103.
For CCOc1cc(C2C(C#N)=C(N)Oc3n[nH]c(CC)c32)ccc1OCCN1CCOCC1 (stereo not drawn) the results were PrP 5UTR inh inactive, PriA SSB inh inactive, PfHsp40 rescue inactive, RecA splice inh 50.3, PrPC TRFRET inactive and BJeLR lethal inactive.
`CCOc1ccccc1-n1nnc(C(=O)NC[C@H]2CCCO2)c1C` gave PriA SSB inh inactive.
Screening O=S(=O)(Nc1nc2ccccc2nc1N1CCN(c2ccccn2)CC1)c1ccc(Cl)cc1 returned PrP 5UTR inh inactive, PriA SSB inh inactive, PfHsp40 rescue 142.5 and PrPC TRFRET inactive.
`CCCNC(=O)c1nnsc1S(=O)(=O)c1ccc(Cl)cc1` gave PrP 5UTR inh inactive, PriA SSB inh inactive, PfHsp40 rescue 119.5 and PrPC TRFRET inactive.
For COc1ccc2c(c1)S/C(=C\C(=O)c1ccncc1)N2C the results were PrP 5UTR inh inactive, PriA SSB inh inactive, PfHsp40 rescue 174.5, RecA splice inh inactive, PrPC TRFRET inactive and BJeLR lethal inactive.
COCCN1CCCc2ccc(NC(=O)c3ccccc3Cl)cc21 was read as PriA SSB inh inactive.
`COc1ccc(CCNc2oc(COc3ccccc3)nc2C#N)cc1` gave PrP 5UTR inh inactive, PriA SSB inh inactive, PfHsp40 rescue inactive, RecA splice inh inactive, PrPC TRFRET inactive and BJeLR lethal inactive.
`COc1cccc(C2NC(=S)NC3=C2CCc2ccccc23)c1` (stereo not drawn) gave PrP 5UTR inh inactive, PriA SSB inh inactive, PfHsp40 rescue 173, RecA splice inh inactive, PrPC TRFRET inactive and BJeLR lethal inactive.
COc1cn(-c2ccc(F)cc2)nc1C(=O)NCc1ccccc1Cl was read as PriA SSB inh inactive.
`COc1ccc(F)cc1S(=O)(=O)NCC#CCN1CCCCC1` gave PriA SSB inh inactive.
`Cc1noc(C)c1S(=O)(=O)NCc1nn(C2CCCC2)c2c1CCCC2` gave PriA SSB inh inactive.
For N#Cc1nc(COc2ccccc2F)oc1NCCc1ccccc1 the results were PrP 5UTR inh inactive, PriA SSB inh 43, PfHsp40 rescue inconclusive, RecA splice inh inactive, PrPC TRFRET inactive and BJeLR lethal inactive.
CSc1nnc(CNC(=O)c2ccc(C(C)(C)C)cc2)n1-c1ccc(F)cc1 was read as PriA SSB inh inactive.
`CCn1cc(NC(=O)N2CCN(c3cccc(Cl)c3)CC2)c2ccccc21` gave PriA SSB inh 31.
Cc1c(C(=O)NCCSCc2c(F)cccc2Cl)cnn1-c1ccc(F)cc1 was read as PrP 5UTR inh inactive, PriA SSB inh inactive, PfHsp40 rescue inactive, RecA splice inh inactive, PrPC TRFRET inactive and BJeLR lethal inactive.
`CCc1ccc(Nc2n[n+](-c3ccccc3)c(-c3ccc(OC)c(Br)c3)s2)cc1` gave PrP 5UTR inh inactive, PriA SSB inh 56.4, PfHsp40 rescue inactive, RecA splice inh inactive, PrPC TRFRET inactive and BJeLR lethal inactive.
Screening O=C(NCc1cccs1)N1CCc2cnc(N3CCOCC3)nc2C1 returned PriA SSB inh inactive.
Screening Cc1cc2cc(CNC(=S)NC(C)(C)C)ccc2[nH]1 returned PriA SSB inh inactive.
For Oc1ccccc1Nc1nc(NCc2ccccc2)c2ccccc2n1 the results were PrP 5UTR inh inactive, PriA SSB inh 50, PfHsp40 rescue inactive, RecA splice inh inactive, PrPC TRFRET inactive and BJeLR lethal inactive.
Screening Cn1c(=O)c(C(=O)NNC(=O)c2ccccc2Cl)c(O)c2ccccc21 returned PrP 5UTR inh inactive, PriA SSB inh inactive, PfHsp40 rescue 82, RecA splice inh inactive, PrPC TRFRET inactive and BJeLR lethal inactive.
`Cc1c(C(=O)Nc2c(N)nc(SCc3ccc(Cl)cc3Cl)[nH]c2=O)cccc1[N+](=O)[O-]` gave PriA SSB inh inactive.
CCOc1ccc(NC(=O)CSc2cnc3cc(S(=O)(=O)N4CCCCC4)ccc3n2)cc1 was read as PriA SSB inh inactive.
For COc1ccc(-c2noc(Cn3nc(-c4ccc(C)c(C)c4)ccc3=O)n2)c(OC)c1 the results were PriA SSB inh inactive.
Screening C=CCSc1nnc(-c2cccc3ccccc23)o1 returned PrP 5UTR inh inactive, PriA SSB inh 89, PfHsp40 rescue inactive and PrPC TRFRET inactive.
COCCN1CSC(=S)N(Cc2ccco2)C1 was read as PrP 5UTR inh inactive, PriA SSB inh inactive, PfHsp40 rescue inactive, RecA splice inh inactive, PrPC TRFRET inactive and BJeLR lethal inactive.
`Cc1cc2cc(CNC(=S)NCc3ccccc3)ccc2[nH]1` gave PriA SSB inh inactive.
Screening CCOc1ccc(S(=O)(=O)NN=C(C)Cc2ccc(OC)cc2)cc1 returned PriA SSB inh inactive.
`CS(=O)(=O)c1ccc(CCC(=O)N2CCO[C@H](c3ccccc3)C2)cc1` gave PriA SSB inh inactive.
For CCCCOc1ccc(C(=O)Nc2ccc3c(c2)N(CCOC)CCC3)cc1 the results were PriA SSB inh inactive.
CCOC(=O)CCc1c(C)c2ccc(OCC(=O)N3CCOCC3)c(C)c2oc1=O was read as PrP 5UTR inh inactive, PriA SSB inh inactive, PfHsp40 rescue inactive, RecA splice inh inactive, PrPC TRFRET inactive and BJeLR lethal inactive.
